Our source for the cell viability remaining values is the supplement of paper PMC4188521.

Compound in this assay: CCc1cnn2c(NCc3ccc[n+]([O-])c3)cc(N3CCCC[C@H]3CCO)nc12 [dinaciclib]
As to the kind of experiment: cell viability remaining relative to DMSO control; higher = less cytotoxic (more viable cells). Particulars: 100 nM; 24 h. In outline:
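Remaining viability, expressed as a percentage of the DMSO control, compares luminescence in treated wells with that in DMSO-treated control wells. Solid tumour cell lines from commercial banks received 100 nM of the test compound for 24 hr, with final DMSO kept at ≤0.2%. Viability was read as ATP luminescence using CellTiter-Glo, and values are means from 2–6 plates run in triplicate wells.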
Turning to SW1271, the cell viability remaining was found to be 80.7%.

Turning to G361, the cell viability remaining came out at 4.9%.

Turning to OV7, the cell viability remaining stood at 73.4%.

Turning to MCAS, the cell viability remaining was determined as 82.8%.

For the target RKO, the cell viability remaining was determined as 49.6%.

Consider SW480, for which the cell viability remaining was determined as 81.7%.

Take CAPAN1: the cell viability remaining came out at 85.3%.

As for HCC1954, the cell viability remaining was 38%.

As to RL952, the cell viability remaining stood at 33.4%.

Consider UACC62, for which the cell viability remaining is 57.1%.

Take HPAFII: the cell viability remaining was 58.1%.

For KPL1, the cell viability remaining came to 50.2%.

Consider SKLMS1, for which the cell viability remaining stood at 82.9%.

In the case of LS180, the cell viability remaining worked out at 85.7%.

In the case of CHAGOK1, the cell viability remaining came out at 52.5%.

As to LS513, the cell viability remaining was found to be 55.8%.

Regarding HEC251, the cell viability remaining was 91.8%.

In the case of 59M, the cell viability remaining was determined as 73.2%.

CAOV3: the cell viability remaining was 42.2%.

On to SW1573, for which the cell viability remaining amounted to 99%.

For SKMEL24, the cell viability remaining is 81.7%.

With SKMEL5, the cell viability remaining stood at 76.8%.

For the target SW1463, the cell viability remaining came out at 87.4%.

As for WM2664, the cell viability remaining was 68.9%.

For MIAPACA2, the cell viability remaining stood at 41.2%.

As for KLE, the cell viability remaining was 91.8%.

For the target H4, the cell viability remaining amounted to 34.1%.

For SNGM, the cell viability remaining was determined as 98.3%.

For the target H446, the cell viability remaining is 51.2%.

Take T84: the cell viability remaining was 76.2%.

As for MDAMB468, the cell viability remaining is 29.1%.

Regarding CHL1, the cell viability remaining stood at 3.1%.

As to H1703, the cell viability remaining turned out to be 5.5%.
